Structures can show the parent of a compound that is named as a salt.

The subject of this test is HL-1. In words: relative cell viability (CellTiter-Glo) vs DMSO control (% of DMSO control); higher = more viable cells. Particulars: oxygen condition: hypoxia 48 h (1% O2) + reoxygenation 24 h; 200 nM. In outline: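 Cell viability, normalised to vehicle-treated control cells, was read by CellTiter-Glo luminescence. For this, HL-1 mouse atrial cardiomyocytes were plated at 1000 cells per well in 384-well plates alongside compounds at 40, 200, 1000 or 5000 nM in 0.01% DMSO. After a day, plates either spent 48 h in a hypoxic workstation at 1% O2 and then 24 h reoxygenating in a normal incubator, or remained in normoxia for the same period.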
(ATP-based viability assays read luminescence as a measure of living cells.)
On to `CC(C)(Sc1cc(C(C)(C)C)c(O)c(C(C)(C)C)c1)Sc1cc(C(C)(C)C)c(O)c(C(C)(C)C)c1` [Probucol], for which the relative cell viability came to 105. As for `COc1cc([C@@H]2c3cc4c(cc3[C@@H](O[C@@H]3O[C@@H]5CO[C@@H](C)O[C@H]5[C@H](O)[C@H]3O)[C@H]3COC(=O)[C@H]23)OCO4)cc(OC)c1O` [Etoposide], the relative cell viability stood at 67.1. Next, `Cc1ccc(C(=O)c2cc(O)c(O)c([N+](=O)[O-])c2)cc1` [Tolcapone]: 100; `CC[C@]1(O)C[C@@H]2CN(CCc3c([nH]c4ccccc34)[C@@](C(=O)OC)(c3cc4c(cc3OC)N(C)[C@H]3[C@@](O)(C(=O)OC)[C@H](OC(C)=O)[C@]5(CC)C=CCN6CC[C@]43[C@@H]65)C2)C1` [Vinblastine]: 41.6; `CN1CCC(=C2c3ccccc3CC(=O)c3sccc32)CC1` [Ketotifen fumarate]: 103. As to `CN(C)CC/C=C1/c2ccccc2COc2ccc(CC(=O)O)cc21` [Olopatadine hydrochloride], the relative cell viability came out at 92.6. As for `CCC[C@@H]1C[C@@H](C(=O)N[C@@H]([C@H]2O[C@H](SC)[C@H](O)[C@@H](O)[C@H]2O)[C@@H](C)O)N(C)C1` [Lincomycin hydrochloride], the relative cell viability was found to be 103. With `CO[C@H]1C[C@@H]2CC[C@@H](C)[C@@](O)(O2)C(=O)C(=O)N2CCCC[C@H]2C(=O)O[C@H]([C@H](C)C[C@@H]2CC[C@@H](OC(=O)C(C)(CO)CO)[C@H](OC)C2)CC(=O)[C@H](C)/C=C(\C)[C@@H](O)[C@@H](OC)C(=O)[C@H](C)C[C@H](C)/C=C/C=C/C=C/1C` [Temsirolimus] the figure was 67.6.

For the origin of these results see the supplement of paper PMC8371130.
